Data published in PubChem BioAssay (NCI).
The panel holds about 83,000 compounds, 20% with a hit somewhere; the sample as a whole holds those more often.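 Interpretation: 100, growth as untreated; towards 0, rising growth inhibition; 0, no net growth; 0 to -100, cell death. Compounds scoring below 10 were considered active.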 The source made the active and inactive calls.

Columns and labels:
Assay in all cases: NCI-60 one-dose screen, 48 h (100 = growth as untreated, 0 = no growth, -100 = all killed)
Conditions in all cases: 10 µM
DU-145 prostate = test system: DU-145 prostate
K-562 leukemia = test system: K-562 leukemia
MALME-3M melanoma = test system: MALME-3M melanoma
MDA-MB-231 breast = test system: MDA-MB-231 breast
RXF 393 renal = test system: RXF 393 renal
SF-268 CNS = test system: SF-268 CNS
SF-295 CNS = test system: SF-295 CNS
SF-539 CNS = test system: SF-539 CNS
UACC-257 melanoma = test system: UACC-257 melanoma
M14 melanoma = test system: M14 melanoma

Measured: growth

Cc1ccc(/C(CS(=O)(=O)c2ccc(C)cc2)=N\O)cc1
inactive: DU-145 prostate 111% | K-562 leukemia 105% | MALME-3M melanoma 116% | MDA-MB-231 breast 103% | RXF 393 renal 93.6% | SF-268 CNS 108% | SF-295 CNS 90.8% | SF-539 CNS 97.3% | UACC-257 melanoma 97% | M14 melanoma 116%

Cc1nc(Nc2nc3ccccc3o2)nc(-c2cccc([N+](=O)[O-])c2)c1C(=O)Nc1ccc(F)c(Cl)c1
active: K-562 leukemia 4.49% | MALME-3M melanoma 6.18% | MDA-MB-231 breast -17.4% | SF-295 CNS -40.7% | UACC-257 melanoma -11.3%
inactive: DU-145 prostate 18.6% | RXF 393 renal 29.4% | SF-268 CNS 11.9% | SF-539 CNS 25.7% | M14 melanoma 15.6%

CNC(=S)Sc1ccc([N+](=O)[O-])cc1[N+](=O)[O-]
active: K-562 leukemia 7.74%
inactive: DU-145 prostate 38.1% | MALME-3M melanoma 87.1% | MDA-MB-231 breast 50.8% | RXF 393 renal 97.4% | SF-268 CNS 94.2% | SF-295 CNS 95.1% | SF-539 CNS 25.9% | UACC-257 melanoma 62.5% | M14 melanoma 24.3%

CCOC(=O)c1cc(-c2ccccc2)nc(N)n1
inactive: DU-145 prostate 107% | K-562 leukemia 104% | MALME-3M melanoma 111% | MDA-MB-231 breast 97.4% | RXF 393 renal 93.7% | SF-268 CNS 106% | SF-295 CNS 93.8% | SF-539 CNS 94.5% | UACC-257 melanoma 101% | M14 melanoma 108%

Cc1cc(Cl)ccc1Nc1nc(C(F)(F)F)ccc1C(=O)N/N=C/c1ccccc1Cl
inactive: DU-145 prostate 36.4% | K-562 leukemia 56.3% | MALME-3M melanoma 30% | RXF 393 renal 24.1% | SF-268 CNS 31.1%
active: MDA-MB-231 breast -15.5% | SF-295 CNS 8.72% | SF-539 CNS 6.63% | UACC-257 melanoma 6.87% | M14 melanoma 9.99%

Nc1c(C(=O)NC2CCCCC2)sc2nc3c(cc12)C(=O)CCC3
inactive: DU-145 prostate 102% | K-562 leukemia 88.4% | MALME-3M melanoma 139% | MDA-MB-231 breast 101% | RXF 393 renal 92.1% | SF-268 CNS 109% | SF-295 CNS 88.8% | SF-539 CNS 107% | UACC-257 melanoma 88.1% | M14 melanoma 103%

CCc1c(C)[nH]c(=O)c(C(N)=O)c1C#N
inactive: DU-145 prostate 115% | K-562 leukemia 114% | MALME-3M melanoma 103% | MDA-MB-231 breast 102% | RXF 393 renal 108% | SF-268 CNS 105% | SF-295 CNS 98.1% | SF-539 CNS 92.9% | UACC-257 melanoma 92.5% | M14 melanoma 97.5%

Cc1nn2c(/C=C3/C(=O)Nc4ccc(Cl)cc43)c(-c3ccccc3)nc2s1
active: MALME-3M melanoma -2.37% | MDA-MB-231 breast 8.13% | RXF 393 renal 7.51%
inactive: DU-145 prostate 31.9% | K-562 leukemia 56.7% | SF-268 CNS 30.4% | SF-295 CNS 70.1% | SF-539 CNS 38.1% | UACC-257 melanoma 62.3% | M14 melanoma 55.4%

CCCc1c(CC)c(=N)c2ccccc2n1C
inactive: DU-145 prostate 62% | MDA-MB-231 breast 43.1% | SF-268 CNS 79.5% | SF-539 CNS 68.1%
active: K-562 leukemia -3.78% | MALME-3M melanoma -88.7% | RXF 393 renal 8.09% | SF-295 CNS -51.9% | UACC-257 melanoma -64.1% | M14 melanoma -61.6%

CC(C)/C=N/NC(N)=S
inactive: DU-145 prostate 95.3% | K-562 leukemia 47.3% | MALME-3M melanoma 80.3% | MDA-MB-231 breast 86.2% | RXF 393 renal 106% | SF-268 CNS 99.9% | SF-295 CNS 90.5% | SF-539 CNS 102% | UACC-257 melanoma 40.5% | M14 melanoma 84.4%

O=C(O)CNS(=O)(=O)c1ccc(OCCOc2ccc(S(=O)(=O)NCC(=O)O)cc2)cc1
inactive: DU-145 prostate 107% | K-562 leukemia 104% | MALME-3M melanoma 99.7% | MDA-MB-231 breast 108% | RXF 393 renal 106% | SF-268 CNS 98.9% | SF-295 CNS 104% | SF-539 CNS 93.6% | UACC-257 melanoma 104% | M14 melanoma 104%

COc1ccccc1NC1=C(N2CCCCC2)C(=O)c2ccccc2C1=O
inactive: DU-145 prostate 105% | K-562 leukemia 75.5% | MALME-3M melanoma 96.9% | MDA-MB-231 breast 83% | RXF 393 renal 67.1% | SF-268 CNS 88.8% | SF-295 CNS 67.1% | SF-539 CNS 93.6% | UACC-257 melanoma 76.7% | M14 melanoma 89.9%
